Bioassay records deposited in PubChem BioAssay by Broad Institute.
Shown is part of a subset that was picked to be rich in hits.
ID4 binder – ID4 (human) binding | P47928 | small molecule microarray, Flag-ID4 binding, fluorescence F/B | calls only | 31,000 compounds, 1.2% hits; call rule not given here;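 further: a binder raises fluorescence above local background on the spot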
STK33 inh – human STK33 kinase inhibition; 27,000 compounds, 0.44% hits; inhibition, % at 12.5 µM; ADP-Glo luminescence, MBP substrate; Q9BYT3; AID 2322; in the data active means inhibition above about 20%; inconclusive means no clear call, values can overlap the other calls
Target sequence (Q9BYT3 whole entry, looked up): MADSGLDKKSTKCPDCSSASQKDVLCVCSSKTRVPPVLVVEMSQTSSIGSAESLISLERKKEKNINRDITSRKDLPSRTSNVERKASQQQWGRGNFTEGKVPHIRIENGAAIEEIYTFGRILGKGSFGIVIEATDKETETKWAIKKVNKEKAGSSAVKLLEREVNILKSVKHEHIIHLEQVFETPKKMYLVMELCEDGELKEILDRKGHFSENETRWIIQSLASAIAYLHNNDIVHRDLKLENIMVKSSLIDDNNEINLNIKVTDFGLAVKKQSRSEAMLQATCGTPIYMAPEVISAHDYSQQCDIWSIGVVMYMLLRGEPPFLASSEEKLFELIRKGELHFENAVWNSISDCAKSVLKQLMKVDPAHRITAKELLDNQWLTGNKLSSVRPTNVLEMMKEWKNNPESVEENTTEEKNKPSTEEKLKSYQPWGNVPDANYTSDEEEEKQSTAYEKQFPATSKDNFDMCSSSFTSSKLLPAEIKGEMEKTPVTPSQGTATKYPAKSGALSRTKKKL
Starred values were filed as active, the others as inactive; i = inactive; u = inconclusive; x = no result given; + = active, no number.

SMILES	ID4 binder	STK33 inh
CNC[C@@H]1Oc2cc(C#Cc3ccccc3)ccc2S(=O)(=O)N([C@H](C)CO)C[C@H]1C	i	x
O=C(NC1CCN(Cc2ccccc2)CC1)c1ccc(NS(=O)(=O)c2cccs2)cc1	+	x
O=C(Nc1cccc(NC(=O)c2ncn[nH]2)c1)c1cccc(Cl)c1	i	32*
CC(C)n1cnc2c(Nc3cccc(Cl)c3)nc(NCCO)nc21	x	90*
CS(=O)(=O)N1CCN(c2ccccc2NC(=O)COc2ccc(Cl)cc2)CC1	i	-1
O=C(Nc1ccc(S(=O)(=O)N2CCOCC2)cc1)c1cc(-c2ccncc2)nc2c(Cl)cccc12	i	2
CNC[C@@H]1Oc2ccc(NS(C)(=O)=O)cc2C(=O)N([C@@H](C)CO)C[C@H]1C	+	x
Cn1c(SCC(=O)N2CCN(Cc3ccccc3)CC2)nnc1-c1ccncc1	+	-1
O=S(=O)(c1cccc2cnccc12)N1CCNCC1	i	x
C=C(C(=O)O)C1CCC2(C)CCC(O)C2(C(C)=O)C1 (configuration not stated)	i	-7
COc1ccc(NC(=S)NCCc2ccccc2OC)c(OC)c1	+	0
Cn1c(=O)c2c(nc(N3CCOCC3)n2CCCN)n(C)c1=O	+	-1
C[C@@H]1CCCCO[C@@H](CN(C)C(=O)Nc2ccccc2)[C@@H](C)CN([C@H](C)CO)C(=O)c2cc(NC(=O)c3ccncc3)ccc2O1	x	-1
O=C(C[C@@H]1CC[C@@H](NS(=O)(=O)c2ccccc2)[C@H](CO)O1)NCCN1CCCCC1	i	x
COc1ccc2nc(Nc3nc(CSc4ccc(Cl)cc4)cc(=O)[nH]3)nc(C)c2c1	i	6
COc1ccc(-c2nnc(SCC(=O)Nc3c(F)cc(F)cc3Br)n2C)cc1	i	3
COc1cccc(C(=O)COc2ccc(NC(=O)c3ccccc3C)cc2)c1	i	-2
O=C(NCc1ccc(F)cc1)[C@H]1C[C@H]2C(=O)N3CCC[C@H]3C(=O)N2[C@H]1c1cccc(OCCO)c1	+	1
COC(=O)C[C@H]1CC[C@@H](NC(=O)c2ccccc2)[C@H](CO)O1	i	x
O=C(Nc1sc2c(c1C(=O)NCc1cccnc1)CCCCC2)c1ccccc1	+	-1
Cc1ccc2nsnc2c1S(=O)(=O)N1CCN(CCc2ccccc2)CC1	i	-1
C[C@@H]1CN([C@H](C)CO)C(=O)c2cc(C3=CCCCC3)cnc2O[C@H]1CN(C)Cc1ccc(C(=O)O)cc1	+	x
O=C(NCc1ccc(F)cc1)[C@@H]1C[C@@H]2C(=O)N3CCC[C@H]3C(=O)N2[C@@H]1c1cccc(OCCO)c1	i	-6
c1ccc(-c2oc3ncnc(NCCN4CCOCC4)c3c2-c2ccccc2)cc1	i	3
CNC[C@H]1Oc2ccc(NS(=O)(=O)c3ccccc3)cc2CC(=O)N([C@@H](C)CO)C[C@@H]1C	i	0
SMILES	ID4 binder	STK33 inh
COc1ccc(C(=O)CSc2nc3cc(C)c(C)cc3[nH]2)cc1OC	i	2
CC12CCC(C(=O)NCCN3CCOCC3)(OC1=O)C2(C)C (configuration not stated)	i	0
C[C@@H]1CN([C@H](C)CO)C(=O)CCCn2cc(nn2)CO[C@@H]1CN(C)S(=O)(=O)c1ccc2c(c1)OCCCO2	i	1
Cc1ccc2nc(-c3ccccn3)cc(C(=O)Nc3ccc(S(=O)(=O)N4CCOCC4)cc3)c2c1	+	8
N#Cc1ccc(NC(=O)CCN2C(=O)c3ccccc3C2=O)cc1	i	-1
Cn1c(SCC(=O)Nc2c(F)cc(F)cc2Br)nnc1-c1ccco1	+	0
CNC[C@H]1Oc2cc(-c3cccc(C(=O)N(C)C)c3)ccc2S(=O)(=O)N([C@H](C)CO)C[C@@H]1C	i	x
C[C@@H]1CN([C@@H](C)CO)C(=O)Cc2cc(NC(=O)CCCN(C)C)ccc2O[C@H]1CN(C)C(=O)Nc1ccc(F)cc1	+	x
Cn1c(=O)c2c(nc(NCCO)n2CCc2ccccc2)n(C)c1=O	i	0
C[C@@H]1CN([C@H](C)CO)C(=O)Cc2cc(NC(=O)C3CC3)ccc2O[C@H]1CN(C)CC1CC1	i	0
COC(=O)C(C)Sc1nnc2c3ccccc3n(Cc3ccccc3)c2n1 (configuration not stated)	+	8
O=c1c(O[C@@H]2O[C@H](CO)[C@H](O)[C@H](O)[C@H]2O)c(-c2cc(O)c(O)c(O)c2)oc2cc(O)cc(O)c12	i	13
C[C@@H]1CCCCO[C@H](CN(C)C(=O)CCCN(C)C)[C@@H](C)CN([C@@H](C)CO)C(=O)c2cc(N(C)C)ccc2O1	i	x
N#CC(C(=O)c1ccco1)c1nc2ccccc2[nH]1 (configuration not stated)	x	67*
C[C@H](CO)N1C[C@H](C)[C@@H](CN(C)S(=O)(=O)c2cccs2)Oc2ccc(NC(=O)CCCN(C)C)cc2C1=O	+	x
C[C@@H]1CN([C@@H](C)CO)C(=O)CCCn2nncc2CO[C@H]1CN(C)S(C)(=O)=O	x	1
O=S(=O)(c1ccc(Cl)c(Cl)c1)N1CCN(Cc2ccc(OCCO)cc2)CC1	x	-3
O=C(Nc1ccccc1C(=O)O)c1ncn[nH]1	i	2
C[C@H]1CN([C@@H](C)CO)C(=O)Cc2cc(NC(=O)C3CC3)ccc2O[C@H]1CN(C)S(=O)(=O)c1cccs1	i	-3
Nc1cc(=O)[nH]c(SCC(=O)N2CCN(c3ccccc3)CC2)n1	i	2
O=C(CSc1nc(-c2ccccc2)cc(=O)[nH]1)Nc1ccc(Cl)cc1	i	13
CNC[C@@H]1Oc2ccc(NS(=O)(=O)c3cccs3)cc2CC(=O)N([C@H](C)CO)C[C@@H]1C	i	-2
Cc1noc(C)c1NC(=O)Nc1cccc2c1O[C@@H](CN(C)C(=O)NC1CCCCC1)[C@@H](C)CN([C@@H](C)CO)C2=O	i	x
COc1ccc(C#Cc2ccc3c(c2)[C@]2(C(=O)N3)[C@H](c3ccc(O)cc3)N3[C@H](c4ccccc4)[C@H](c4ccccc4)OC(=O)[C@H]3[C@@H]2C(=O)N2CCN(c3ncccn3)CC2)cc1	i	3
CC(C)[C@H](N)C(=O)N[C@@H](Cc1c[nH]c2ccccc12)C(=O)O	x	3
CNCCNS(=O)(=O)c1cccc2cnccc12	i	22*
OCCCn1c(-c2ccc(Cl)cc2)cn2c3ccccc3nc12	+	0
O=C(CSC1CC(=O)N(c2ccc(Br)cc2)C1=O)Nc1ccc(Cl)c(Cl)c1 (configuration not stated)	i	-1
